Results with a measured potency or affinity are listed apart. Activity calls are given as the source filed them. How the calls were made is not given here.
test: HepG2 cell cytotoxicity, cytotoxicity control, set 4 (AID 504910); conditions: series mostly up to 50 µM

SMILES	outcome
CC1CCN(C(=O)CSc2nc3ccccc3c(=O)[nH]2)CC1	inactive
O=c1[nH]c(SCc2ccccc2Cl)nc2c1CCCC2	inactive
CC(C)CCNC(=O)CSc1nc2c(c(=O)[nH]1)CCC2	inactive
CC(C)CCNC(=O)CSc1nc2ccccc2c(=O)[nH]1	inactive
COC(=O)C(C)Oc1ccc(Cc2ncc(C(F)(F)F)cc2Cl)cc1 (stereo not given)	inactive
Cc1nc(SCC(=O)N(C)c2ccccc2)[nH]c(=O)c1C	inactive
Cc1cccc(/C=C/C(=O)c2ccc([N+](=O)[O-])o2)c1	inactive
Cn1c(SCC(=O)NC2CCCCC2)nc2ccccc2c1=O	inactive
CCC(Sc1nc2c(c(=O)[nH]1)CCC2)C(=O)Nc1cccc(OC)c1 (stereo not given)	inactive
NC(=O)CSc1nc2ccccc2c(=O)[nH]1	inactive
Cc1nc(SCC(=O)NC2CCCC2)[nH]c(=O)c1C	inactive
CN[C@@H]1[C@H](O[C@H]2[C@H](O[C@H]3[C@H](O)[C@@H](O)[C@H](N=C(N)N)[C@@H](O)[C@@H]3N=C(N)N)O[C@@H](C)[C@]2(O)C=O)O[C@@H](CO)[C@H](O)[C@H]1O	inactive
NC[C@H]1O[C@H](O[C@H]2[C@H](O)[C@@H](O[C@H]3O[C@H](CO)[C@@H](O)[C@H](N)[C@H]3O)[C@H](N)C[C@@H]2N)[C@H](O)[C@@H](O)[C@@H]1O	inactive
O=C(CSc1nc2ccccc2c(=O)[nH]1)NCc1ccc(Cl)cc1	inactive
Cc1ccc(NC(=O)COC(=O)CCc2c[nH]c3ccccc23)cc1[N+](=O)[O-]	inactive
O=C(CSc1nc2ccccc2c(=O)[nH]1)NC1CCCC1	inactive
CC1CCN(C(=O)C2CCN(c3nnc(-n4cccc4)s3)CC2)CC1	inactive
CNC(=O)CSc1nc2ccccc2c(=O)[nH]1	inactive
COc1cccc(NC(=O)CSc2nc3c(c(=O)[nH]2)CCC3)c1	inactive
CC(Sc1nc2ccccc2c(=O)[nH]1)C(=O)NC1CCCCC1 (stereo not given)	inactive
O=C(CSc1nc2c(c(=O)[nH]1)CCCC2)NC1CCCCC1	inactive
O=C(CSc1nc2ccccc2c(=O)[nH]1)N1CCOCC1	inactive
CN(C(=O)CSc1nc2ccccc2c(=O)[nH]1)C1CCCCC1	inactive
CCOC1OC(=O)C(Cl)=C1Nc1ccccc1C (stereo not given)	inactive
COc1c(N2CCNC(C)C2)c(F)cc2c(=O)c(C(=O)O)cn(C3CC3)c12 (stereo not given)	inactive
Cc1nc(SCc2ccccc2Cl)[nH]c(=O)c1C	inactive
Cc1c[nH]c(=S)[nH]c1=O	inactive
O=C(CSc1nc2c(c(=O)[nH]1)CCC2)NC1CCCCC1	inactive
Cc1cc(Br)ccc1NC(=O)c1cnc(N2CCN(c3ccccn3)CC2)c2ccccc12	inactive
Cc1nc(SCC(N)=O)[nH]c(=O)c1C	inactive
